According to PubChem BioAssay AID540257 (Southern Research Specialized Biocontainment Screening …, 2011):
Out of some 1,800 compounds screened, about 15 (0.8%) were called active. These entries were drawn from the full list. Potency and affinity values are given separately. Values without a mark were called inactive. No rule for the calls is given here.

Assay: antiviral activity against H1N1 influenza, dose response, cell-based, strain KY136 (AID 540257)
Conditions: H1N1 KY136 influenza antiviral cell assay, % inhibition; series mostly up to 40 µM; inhibition: at the top concentration

Structure (SMILES)	inhibition [%]
c1ccc(-c2cn(C[C@H]3CC[C@@H]([C@@H]4CC[C@H](Cn5cc(-c6ccccn6)nn5)O4)O3)nn2)nc1	1.01
Cc1nnc2sc(SCC(=O)Nc3ccc(Cl)cc3)nn2c1=O	-2.9
CC(=O)N/C(=C/c1ccc(OC(F)F)cc1)C(=O)O	1.56
Cc1[nH]c(=O)[nH]c1C(=O)CCCCC(=O)O	1.82
COc1ccc(C2Nc3ccccc3C(=O)N2c2ccccc2)cc1CSc1ccccn1 (configuration not stated)	1.38
Cc1ccc(C(=O)Nc2ccccc2C(=O)NCC2CCCO2)cc1 (configuration not stated)	-1.35
CCOc1cccc(-c2c(C(=O)N/N=C(\C)c3ccccn3)nnn2-c2nonc2N)c1	-13.8
O=C1NCCCC1C(=O)N/N=C/c1cc([N+](=O)[O-])ccc1O (configuration not stated)	-13
C/C(=N\NC(=O)c1cccc(Br)c1)c1ccccn1	-1.04
COc1ccc(NC(=O)CSc2nc3ccccc3nc2N2CCCC2)c(OC)c1	0.12
COCc1cc(C)n(CC(=O)Nc2cccc(C)c2)c(=O)c1C#N	-0.15
COc1ccc(/C=C/C(=O)NCCn2c(C)cc3ccccc32)cc1OC	0.58
CCN1C(=O)/C(=C2\SC(=S)N(CCCOC)C2=O)c2ccccc21	2.51
O=c1c2ccccc2ncn1C1CCCCC1	-6.06
CCOC(=O)C1CCN(C(c2cccc(OC)c2)c2sc3nc(C)nn3c2O)CC1 (configuration not stated)	4.95
COc1ccccc1/C=N/NC(=O)c1[nH]c(C)c(C(=O)N/N=C/c2ccccc2OC)c1C	0.28
CCCCN1C2=C(C(=O)CC(C)(C)C2)C(c2ccccc2)C2=C1c1ccccc1C2=O (configuration not stated)	0.91
C(=N\c1c(-c2ccccc2)nc2n1CCS2)/c1ccccc1	1.65
CN(C)c1ccc(/C=C/C=C2/C(=O)NC(=O)N(c3ccccc3)C2=O)cc1	-1.39
CC(=O)Oc1ccc(C(=O)Nc2ccccc2C(=O)NCC(C)C)cc1	-6.06
CC(=O)Nc1cccc(NC(=O)CSc2ccc(-c3ccccn3)nn2)c1	-3.76
COc1ccc(N2CCN(CCCNC(=O)c3cc4sccc4n3C)CC2)cc1	1.28

Structure (SMILES)	inhibition [%]
Clc1ccc(-c2cnnc(-c3ccccn3)n2)cc1	-2.12
O=[N+]([O-])c1ccc2c(c1Nc1ccccc1)=NC1(CCCCC1)N=2	7.35
C=CCn1c(=NC(=O)C2CCCCC2)sc2cc(NC(C)=O)ccc21	-2.32
CCc1ccccc1NC(=S)N(CCN(C)C)C(C)c1ccccn1 (configuration not stated)	6.54
COc1cc(-c2nnc(NC(=O)CCS(=O)(=O)c3ccc(F)cc3)o2)cc(OC)c1OC	-0.81
CCOC(=O)c1ccc(N2C(=O)c3n[nH]c(C)c3C2c2ccccn2)cc1 (configuration not stated)	5.65
Cc1cc2cc(CNC(=O)c3cccc([N+](=O)[O-])c3)ccc2n1C	4.06
CC(C)Oc1ccccc1/C=N/Nc1ccccc1[N+](=O)[O-]	-1.97
CN1CCN(c2ccc([N+](=O)[O-])cc2C(=O)c2ccccc2)CC1	0.19
Oc1ccc(/C=N/N(c2ccccc2)c2ccccc2)c(O)c1O	-0.92
C/C(CC(C)C)=N/Nc1ccc([N+](=O)[O-])cc1[N+](=O)[O-]	-6.42
Cc1cc(NC(=O)CSc2nnc(C)c(=O)[nH]2)no1	0.81
COc1cccc(C(=O)NC(C)C(c2cccs2)N2CCOCC2)c1 (configuration not stated)	1.55
Cc1c2cc(O)c(=O)cc-2oc2cc(O)c(O)cc12	-0.93
CCOc1ccc(N=Nc2c(=O)[nH]n3c(=O)c4c([nH]c23)CCCC4)cc1	1.63
O=c1oc2cc(Oc3ccc(C(F)(F)F)cc3[N+](=O)[O-])ccc2c2c1CCC2	-3.03
CN1CCc2c(sc(NC(=O)Cc3ccccc3)c2C(N)=O)C1	5.22
CCOc1ccc(N2CSC3=C(C#N)C(c4ccco4)CC(=O)N3C2)cc1 (configuration not stated)	-0.3
CCCC(=O)NC(c1ccccc1)c1ccc2cccnc2c1O (configuration not stated)	-4.68
CN(C1=C(N2CCCCC2)C(=O)c2ccccc2C1=O)c1ccccc1	-3.76
COc1cccc(/C=N/Nc2ccnc(=O)[nH]2)c1O	-1.51
COc1cccc(C(=O)Cn2c(N3CCOCC3)nc3c2c(=O)n(C)c(=O)n3C)c1	0.81

Structure (SMILES)	inhibition [%]
COc1ccc(Nc2c([N+](=O)[O-])ccc3c2=NC2(CCCCC2)N=3)cc1	0.23
O=C(COC(=O)C1CC(=O)N(Cc2ccccc2)C1)c1ccc(Br)cc1 (configuration not stated)	1.97
O=C1C(NS(=O)(=O)c2ccccc2)=C(N2CCN(c3ccc(F)cc3)CC2)C(=O)c2ccccc21	-3.18
CCn1c(CNC(=O)c2cccc(C)c2)nnc1SCC(=O)Nc1cccc(OC)c1	-0.35
COc1cccc(NC(=O)CSc2nnc(CNC(=O)c3ccccc3)n2C)c1	-0.92
COc1ccccc1NS(=O)(=O)c1cccc(NC(=O)Cc2cccs2)c1	2.51
COc1cc2ccccc2cc1C(=O)Nc1nnc(-c2ccncc2)o1	0.18
Cc1cccc(NC(=O)NC(C)C(c2cccs2)N2CCOCC2)c1 (configuration not stated)	4.01
Cc1ccc(S(=O)(=O)C2(C(=O)Nc3cccc(F)c3)CC2)cc1	0.83
COc1ccc(NC(=O)CC2C(=O)N(c3cccc(OC)c3)C(=O)N2Cc2ccco2)cc1 (configuration not stated)	-0.89
COC(=O)CSc1nnc(C)n1-c1cccc(C#N)c1	0
Cc1cc(C(F)F)nn1CC(=O)Nc1cc([N+](=O)[O-])ccc1F	6.79
Cc1cc(N(C)C)ccc1N=Nc1ccc(N)cc1	-4.32
CN1CCN(CCC(=O)N/N=C/c2cc([N+](=O)[O-])ccc2O)CC1	-2.66
CCCCn1c(SCC(=O)N2CCCc3ccccc32)nc2c1c(=O)n(C)c(=O)n2C	-0.15
CC(=O)c1cccc(S(=O)(=O)Nc2cccc(S(=O)(=O)NC3=NCCC3)c2)c1	0.46
CC[n+]1c(/C=C/c2ccc(N(C)C)cc2)ccc2ccccc21	-3.76
CCC(=O)NC(c1cccs1)c1cc([N+](=O)[O-])c2cccnc2c1O (configuration not stated)	-3.76
CCCCn1c(O)c(/C(CC)=N/N2CCCCC2c2cccnc2)c(=O)[nH]c1=S (configuration not stated)	0.28
CCCCCCn1nc(C(=O)N(CC(C)C)c2c(N)n(CCCC)c(=O)[nH]c2=O)c2ccccc2c1=O	-11.6
COc1cccc(NC(=O)CSc2nc3c(oc4ccccc43)c(=O)[nH]2)c1	1.97
COc1cccc(/C=N/Nc2cc(N3CCOCC3)ncn2)c1O	-5.03

Structure (SMILES)	inhibition [%]
CCc1c(C)nc(Nc2nc(C)c3cc(OC)ccc3n2)[nH]c1=O	0.12
O=C(Nc1cc(Cl)ccc1N1CCOCC1)c1cnccn1	2.51
COc1ccc(Nc2ncccc2C(=O)Nc2ccccc2)cc1	-5.03
COc1ccc(OC)c(-n2c(SCC(N)=O)nnc2-c2c[nH]c3ccccc23)c1	4.59
Cc1ccnc2nc(C(=O)Nc3nc(-c4ccccn4)cs3)nn12	3.18
O=C(CSc1nnc(CCCOc2ccc(Cl)cc2Cl)o1)Nc1ccc(C(=O)O)cc1	-0.09
COc1ccc(NC(=O)CNS(=O)(=O)c2ccc(Cl)cc2)cc1OC	1.52
CC1=[N+](C)c2c(ccc3cccnc23)C1(C)C	-1.21
CN(C)c1ccc(C=c2c3cc([N+](=O)[O-])ccc3n3c2cc(-c2ccccc2)[n+]3C)cc1	-5.42
CC(c1cccs1)N(Cc1ccco1)C(=O)Nc1ccc(Cl)c(Cl)c1 (configuration not stated)	-7.16
Cc1c(NC(=S)N/N=C\c2ccccc2O)c(=O)n(-c2ccccc2)n1C	-1.97
O=C(CS(=O)(=O)c1cn(Cc2ccc(Cl)cc2)c2ccccc12)N1CCCCC1	1.62
COC1=C(Nc2ccc(OC)cc2)C(=O)c2ccccc2C1=O	-4.13
Cc1ccccc1NC(=O)CSc1nn2c(=O)c(C)nnc2s1	-5.32
C(=N\Nc1nc2ccccc2[nH]1)/c1cccc2cccnc12	-3.18
C[C@@H]1NC(=O)N[C@@H]1CCCCCC(=O)O	0.46
C=CCC1c2cccc(C(=O)O)c2C(=O)N1c1ccc(F)cc1 (configuration not stated)	-0.92
Cc1cc(C)cc(NC2=C(N)C(=O)c3ccccc3C2=O)c1	-0.3
CCc1ccc(NC(=O)N(CCN2CCOCC2)Cc2ccc3c(c2)CCCN3CC)cc1	1.01
CCCc1nc(SCc2cccnc2)c2c(=O)n(C)c(=O)n(C)c2n1	0.3
Cc1ccccc1NC(=S)N(CCN(C)C)C(C)c1ccccn1 (configuration not stated)	8.04
Cc1ccc(S(=O)(=O)/N=C2\C=C(Nc3cccc(C(=O)O)c3)C(=O)c3ccccc32)cc1	-0.83

Structure (SMILES)	inhibition [%]
CCCN(CCC)CCCNC(=O)CCNS(=O)(=O)c1ccc(Br)cc1	-1.67
O=C(NCc1cccs1)c1cnc2sccn2c1=O	0.92
CN1CCc2c(sc(NC(=O)C3CCCCC3)c2C(N)=O)C1	2.08
COc1cc(N(C)C)ccc1C=c1c2ccccc2n2c1cc(-c1ccccc1)[n+]2C	-5.05
O=C(NCc1cccnc1)C1c2ccccc2C(=O)N1C1CCCCCCC1 (configuration not stated)	0.93
CN(C)c1ccc(Cc2ccc(N(C)C)cc2)cc1	-1.19
Nc1nc(-c2ccccn2)nc(N)c1Cc1c(F)cccc1Cl	-2.88
COC(=O)CNC(c1ccccc1)c1cc(C)ccc1NS(=O)(=O)c1ccc(C)cc1 (configuration not stated)	20.3
CN(C)CCCNC(=S)NCC(c1ccc(Cl)cc1Cl)c1c[nH]c2ccccc12 (configuration not stated)	-16
O=C(Nc1nc2c(s1)CCCC2)c1ccc(Br)s1	-2.12
Cc1cccc(N2CCN(C(=O)c3cc4ccccc4oc3=O)CC2)c1C	-3.85
COc1cc(N/N=C/c2ccccc2O)ncn1	-1.49
CCOc1ccc(-c2nc(C#N)c(N3CCOCC3)o2)cc1	1.35
CCc1ccc(S(=O)(=O)/N=C2\C=C(Nc3ccc(O)cc3)C(=O)c3ccccc32)cc1	-1.51
O=C(Nc1nc(-c2ccccc2)cs1)c1ccc(S(=O)(=O)N2CCc3ccccc32)cc1	0
c1ccc(-c2nc(-c3ccncc3)n[nH]2)nc1	0.76
Oc1cccc2ccc(Nc3ccccn3)nc12	-14.1
O=C(N/N=C/c1ccccc1O)C1SCCCS1	-12.7
CCCCOc1cccc(-c2nnc(NC(=O)CSc3ccc(C)cc3)s2)c1	0.19
